# High-throughput results from PubChem BioAssay.
# KCNH2 WT inh: qHTS for Inhibitors of KCHN2 3.1: Wildtype qHTS; Voltage-gated inwardly rectifying potassium channel KCNH2 (Homo sapiens), Q12809; U2OS, BacMam KCNH2, thallium flux FluxOr; hits give low values; activity change, % at 1.84 µM; 340,000 compounds, 0.37% hits; AID 720551, 2013;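 active = maximum activity change below -70%; inconclusive = maximum activity change between -70% and -50%; inactive = maximum activity change above -50%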; note: % is set by controls: 0 for no effect and ±100 for the full control effect
# Target sequence (Q12809 whole entry, looked up): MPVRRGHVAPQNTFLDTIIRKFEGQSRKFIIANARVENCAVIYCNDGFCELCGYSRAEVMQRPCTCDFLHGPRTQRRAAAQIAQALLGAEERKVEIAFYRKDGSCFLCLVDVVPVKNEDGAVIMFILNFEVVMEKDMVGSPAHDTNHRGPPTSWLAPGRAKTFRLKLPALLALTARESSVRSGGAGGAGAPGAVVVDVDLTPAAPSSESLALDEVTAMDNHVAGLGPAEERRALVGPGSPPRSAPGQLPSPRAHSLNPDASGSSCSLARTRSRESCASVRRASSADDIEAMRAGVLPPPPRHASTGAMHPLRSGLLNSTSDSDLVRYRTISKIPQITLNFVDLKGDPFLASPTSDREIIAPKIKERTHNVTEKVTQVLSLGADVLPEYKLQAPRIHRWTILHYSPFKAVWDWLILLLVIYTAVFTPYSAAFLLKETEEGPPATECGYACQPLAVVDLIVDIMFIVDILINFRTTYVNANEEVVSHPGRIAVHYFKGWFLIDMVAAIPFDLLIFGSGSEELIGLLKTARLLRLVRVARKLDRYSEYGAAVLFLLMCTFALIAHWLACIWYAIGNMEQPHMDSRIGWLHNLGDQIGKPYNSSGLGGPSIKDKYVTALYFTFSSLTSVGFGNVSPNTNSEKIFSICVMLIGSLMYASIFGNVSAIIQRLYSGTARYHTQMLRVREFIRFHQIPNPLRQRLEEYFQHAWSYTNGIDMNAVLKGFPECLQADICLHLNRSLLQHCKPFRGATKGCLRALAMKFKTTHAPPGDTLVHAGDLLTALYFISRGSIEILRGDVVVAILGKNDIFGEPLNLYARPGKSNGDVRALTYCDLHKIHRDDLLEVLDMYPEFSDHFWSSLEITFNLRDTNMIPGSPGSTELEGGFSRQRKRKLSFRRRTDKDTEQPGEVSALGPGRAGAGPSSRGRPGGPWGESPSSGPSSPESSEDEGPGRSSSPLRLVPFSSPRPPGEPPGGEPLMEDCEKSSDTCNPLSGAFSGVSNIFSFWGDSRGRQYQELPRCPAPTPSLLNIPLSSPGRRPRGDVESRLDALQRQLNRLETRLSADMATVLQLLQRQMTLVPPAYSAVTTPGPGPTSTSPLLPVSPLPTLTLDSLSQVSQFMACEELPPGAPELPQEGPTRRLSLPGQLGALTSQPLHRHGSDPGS
#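 U2OS cells transduced with wild-type KCNH2 virus are loaded with FluxOr dye for 45 min, and thallium flux is measured in kinetic reads before and after stimulation buffer. Rate constants are normalized to DMSO controls.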
# MCF10A rereplic: A quantitative high throughput screen for small molecules that induce DNA re-replication in MCF 10a normal breast cells. AID 624296, 2012. Potency, µM (series often up to 46.1 µM), for inactives: top-dose activity, positive = re-replication, actives largely listed as activators. MCF 10A DNA re-replication, Hoechst nuclear intensity, 48 h. 350,000 compounds, 2.9% hits; note: potency is the fitted concentration of half-maximal effect; % of control where 0% means no effect; nearly all actives have a fitted effect of over 50% in size
# KB-V1 cytotox: qHTS assay for MDR1-selective chemotherapeutics: Primary screen using the drug-selected MDR subline cells KB-V1. KB-V1 MDR cells viability, CellTiter-Glo, 72 h. Potency, µM (doses to about 46.1 µM), usual class: cytotoxic. 400,000 compounds, 3.4% hits. AID 1347076, 2019; note: potency is the fitted concentration of half-maximal effect; % is set by controls: 0 for no effect and ±100 for the full control effect; nearly all actives have a fitted effect of over 60% in size
#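 In this primary screen, KB-V1 cells overexpressing P-gp are incubated with library compounds (lowest to highest concentration) for 72 h at 37 degrees C before a luminescent ATP viability read.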
# SW480 rerep: A quantitative high throughput screen for small molecules that induce DNA re-replication in SW480 colon adenocarcinoma cells | SW480 DNA re-replication, Hoechst DNA content imaging, 48 h | Potency, µM (highest dose often 46.1 µM), for the others: at the highest dose re-replication activation, actives largely listed as activators | 340,000 compounds, 1.8% hits; note: potency is the fitted concentration of half-maximal effect; % of control where 0% means no effect; nearly all actives have a fitted effect of over 55% in size
#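 Hoechst fluorescence of nuclei (405 nm excitation, 500-530 nm emission) measured by plate-scanning imager after 48 hr compound exposure at 37 C; re-replication scored as increased number of nuclei with elevated intensity.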
# KB-3-1 cytotox: qHTS assay for MDR1-selective chemotherapeutics: Primary screen using the parental adenocarcinoma cell KB-3-1; KB-3-1 viability, CellTiter-Glo ATP luminescence, 72 h; AID 1347075, 2019; 400,000 compounds, 1.4% hits; Potency, µM (top dose mostly 46.1 µM), hits mostly cytotoxic; note: potency is the fitted concentration of half-maximal effect; % is set by controls: 0 for no effect and ±100 for the full control effect; nearly all actives have a fitted effect of over 60% in size
#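 Here the drug-naive KB-3-1 line serves as comparator for MDR sub-line selectivity; cells received compound titrations, 72 h at 37 °C, then CellTiter-Glo readout.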
# KCNH2 3.1 block: qHTS for Inhibitors of KCHN2 3.1: Mutant qHTS | AID 720553, 2013 | U2OS KCNH2 3.1, thallium flux FluxOr; hits give low values | activity change, % (tested at about 1.8 µM) | Potassium voltage-gated channel subfamily H member 2, brain isoform KCNH2 3.1 (human) | 340,000 compounds, 0.95% hits;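 active = maximum activity change below -70%; inconclusive = maximum activity change from -70% to -50%; inactive = maximum activity change above -50%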;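 note: thallium influx rate constant from kinetic fluorescence after stimulation buffer; % is set by controls: 0 for no effect and ±100 for the full control effect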
#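 Virally transduced U2OS (3.1 isoform, 4 h infection in dark at RT) → overnight 37 C → FluxOr + Red40 in HBSS/HEPES, 45 min → stimulation buffer, 2 min kinetic read → rate constant vs DMSO controls.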
# * = called active by the depositor; i = inactive; ? = inconclusive; . = no result shown; ! = a repeat was not active. This is a sample that favours compounds with a hit; in the whole collection about 7.6% have one here. Unless noted, calls come from the whole dose curve; as a rule, active = well fitted curve in the direction sought with a large enough effect; inconclusive = small, poorly fitted or top-dose-only effect, or another doubt; inactive = no such curve, though single readings can be large; an effect the other way counts as inactive or inconclusive.
SMILES,KCNH2 WT inh,MCF10A rereplic,KB-V1 cytotox,SW480 rerep,KB-3-1 cytotox,KCNH2 3.1 block
Cc1ccc2[nH]c(=O)c(CN(CC3CCCO3)S(=O)(=O)c3cccc4nsnc34)cc2c1 (centres undefined),2.3,-2.4%,i,-0.2%,i,-21.3
O=S(=O)(c1cccc(-c2n[nH]c(=S)o2)c1)N1CCOCC1,-4.4,-8.3%,i,-3.6%,i,12.6
CC1(C)CC(NC(=O)C(c2ccccc2)c2ccccc2)CC(C)(C)N1,4.3,7.2%,i,1.6%,i,-6.0
COc1ccc(NC(=O)c2ccc(CN3CCN(c4ccccc4)CC3)cc2)cc1OC,-6.3,-1.7%,16.4µM*,3.9%,?,-2.7
CC(=O)CSc1nc2ccc(Nc3nc(N4CCOCC4)nc(N4CCOCC4)n3)cc2s1,-8.6,10.2%,?,?,?,-9.2
Cc1ccc2nc(Cl)c(/C=N/NC(=O)[C@H]3C[C@@H]3c3ccccc3)cc2c1,-5.6,8.2µM*,i,?,i,-10.2
COc1ccccc1NC(=O)Nc1ccc(-n2ccc(C(F)(F)F)n2)cc1,-124.5*,?,?,17.8%,?,-201.5*
COc1ccc(CCN2CC(C#N)=C3c4cc(OC)c(OC)cc4CCN3C2)cc1OC,9.6,22.6%,i,3.4%,i,7.1
CCN(CC)CCN=c1c(C)nc(C#N)c(N)n1O,-0.2,.,i,.,i,-3.5
Cc1ccc2c(Cl)c(C(=O)NCc3cccnc3)sc2c1,6.5,10.7%,14.6µM*,0.8%,i,19.9
CCCCCCNC(=O)C(C#N)c1nc2ccccc2nc1N1CCCC1 (centres undefined),-5.1,13µM*,i,?,i,-2.5
Cc1c(C(=O)C(=O)N2c3ccc(F)cc3CCC2C)c2ccccc2n1C (centres undefined),5.9,2.59µM*,2.91µM*,7.31µM*,2.91µM*,0.8
COc1cc2c(cc1OC)C(Cc1ccccc1[N+](=O)[O-])=NCC2,-15.3,7.6%,20.6µM*,-5.7%,?,18.7
Cc1ccc(-c2csc(NC(=O)Cn3cnc4c3c(=O)n(C)c(=O)n4C)n2)cc1C,-1.9,20.6µM*,i,11.5%,i,-3.2
c1ccc2c(c1)CCN(c1ncnc3nc[nH]c13)C2,1.1,0.9%,i,0.4%,?,7.8
CC(C)c1ccc(NC(=O)c2cc(S(=O)(=O)NCC3COc4ccccc4O3)ccc2F)cc1 (centres undefined),13.3,?,?,?,?,-71.7*
CCOc1ccc(C(=O)CCC(=O)N2CCC(C(=O)OC)CC2)cc1,2.6,?,i,-5.8%,i,4.7
Cc1ccc(S(=O)(=O)N(CC(=O)NCCC2=CCCCC2)Cc2ccccc2)cc1,-21.5,?,18.4µM*,?,?,-11.4
COc1cc2c(cc1OC)C(c1ccc(Cl)cc1)=NCC2,1.3,5.3%,i,10.8%,i,3.0
c1ccc(CN2CCN(CCOCCOc3ccc4c(c3)CCC4)CC2)cc1,9.2,?,?,?,?,-16.0
Oc1[nH]c2ccccc2c1N=Nc1ccccn1,19.7,-3.4%,i,-4.9%,i,8.4
OC(COc1c(F)cc(Br)cc1F)CN1CCN(c2ccc(F)cc2)CC1 (centres undefined),-17.0,17.4%,16.4µM*,-3.5%,?,?
O=C(N/N=C/c1cc(Br)cc(Br)c1O)c1ccncc1,4.5,?,i,1.03µM*,i,-47.2
Cc1[nH]n2c(=O)cc(C(C)C)nc2c1-c1ccccc1,3.6,?,?,5.0%,?,6.5
CCC(=O)N1CCN(c2ccccc2NC(=O)Cc2ccc(Cl)cc2)CC1,24.3,-5.8%,i,-7.3%,i,-30.1
SMILES,KCNH2 WT inh,MCF10A rereplic,KB-V1 cytotox,SW480 rerep,KB-3-1 cytotox,KCNH2 3.1 block
Cc1cccc(C2=NN(c3ccc(Br)cc3)[C@@H](C(=O)N3CCOC3=O)[C@@H]2c2ccc(Cl)cc2)c1,-2.0,?,i,8.2µM*,i,-7.3
C#C[C@]1(OC(C)=O)CC[C@H]2[C@@H]3CCC4=C/C(=N/O)CC[C@@H]4[C@H]3CC[C@@]21CC,.,?,.,18.2%,.,.
O=C(N/N=C/c1ccc2c(c1)OCO2)c1ccccn1,-1.1,2.8%,14.6µM*,8.4%,?,-4.0
O=C(c1cc2ccccc2oc1=O)N(Cc1ccco1)CC1CCCO1 (centres undefined),-18.9,15.0%,11.6µM*,-8.3%,i,9.3
CCN(CC(=O)Nc1ccc2c(c1)OCCO2)S(=O)(=O)c1cccs1,9.5,16.4µM*,i,-2.4%,i,-4.9
Cc1cc(Cl)ccc1NC(=O)C1COc2ccccc2O1 (centres undefined),-4.2,1.2%,i,0.0%,i,20.8
CC1CCCCC1NC(=O)c1c(O)nc2ccccn2c1=O (centres undefined),2.1,2.4%,?,-265.7%,?,0.2
C1=C(CCNc2ncnc3c2[nH]c2ccccc23)CCCC1,-8.1,?,?,9.7%,5.17µM*,-10.6
Cc1ccc(S(=O)(=O)N2CCN(C(=O)CCc3c[nH]c4ccccc34)CC2)cc1,-3.6,0.6%,i,-18.2%,i,4.3
COc1ccccc1CNc1nc2cc(-c3sccc3C)sc2c(=O)n1C,.,.,i,.,i,.
O=C(NCc1ccccc1)c1ccc(CS(=O)(=O)Cc2ccccc2F)o1,2.2,-2.6%,16.4µM*,-20.5%,i,-3.0
Cc1ccc(C(=O)N(C)CC(=O)Nc2ccc(Cl)c(C(F)(F)F)c2)cc1S(=O)(=O)N1CCCCC1,-6.8,20.6µM*,?,?,?,29.0
O=C(CNc1ccc2ccccc2c1)N/N=C/c1cc2ccccc2nc1Cl,2.3,18.4µM*,i,-2.4%,i,-0.9
CCc1ccccc1NC(=O)Cn1nnc(C(=O)NCc2cccs2)c1N,i,?,i,3.26µM*,9.2µM*!,23.9
COc1ccc(S(=O)(=O)N2CCC(n3cnc4ccccc43)CC2)cc1,9.5,1.4%,i,2.6%,i,0.4
CCCCNC(=O)c1ccccc1NC(=O)CCC,1.8,1.0%,i,5.0%,i,-1.8
CC(=O)Nc1ccccc1NS(=O)(=O)c1ccc(Cl)cc1,4.3,26.0%,13µM*,?,?,-8.6
